High-throughput results: PubChem, National Center for Advancing Translational Sciences (NCATS)
NIH3T3 tox = NIH 3T3 cell cytotoxicity. NIH 3T3 viability, CellTiter-Glo ATP luminescence, 48-72 h. Potency, µM (top dose mostly 96.7 µM), for inactives: at the highest dose activity change, negative = cytotoxicity, hits mostly inhibitors. 4.3% of 94,000 active. AID 1345082; further: nearly all actives have a fitted effect of over 55% in size
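Cytotoxicity is measured as loss of cellular ATP: NIH 3T3 cells (400/well) are exposed to compound for 48 or 72 hr at 37 °C, then CellTiter-Glo luminescence is imaged after 10 min at room temperature.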
HEK cytotox = cytotoxic compounds in HEK 293 cells. 6.6% of 94,000 active. Potency, µM (series often up to 115 µM), for the others: at the highest dose activity change, negative = cytotoxicity, most hits filed as inhibitors. HEK 293 viability, ATP luminescence (CellTiter-Glo), 48-72 h; further: nearly all actives have a fitted effect of over 60% in size
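Cells seeded first (HEK 293, 250 cells/well), then compound added by pintool. Incubation ran 48 or 72 hr at 37 degree Celsius. CellTiter-Glo was added and luminescence imaged after 10 min at room temperature.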
NPR1 antag = blocks ANP-stimulated signaling of human Npr1 receptor; Potency, µM (doses to about 46.3 µM), inactives show top-dose activity change, negative = inhibition, usual class: inhibitors; 1.6% of 76,000 active; HEK293 hNpr1 GloSensor cGMP, ANP-stimulated luminescence; calls by dose curve; further: nearly all actives have a fitted effect of over 60% in size
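Compound pre-incubated 30 min at room temperature on GloSensor-loaded HEK293 cells stably carrying hNpr1 and the pGS-40F cGMP biosensor. Stimulation uses hNppA at 0.1 nM final; luminescence is taken at baseline and 20 min post-agonist.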
Luciferase inh = inhibitors of firefly (Photinus pyralis) luciferase | 2.5% of 76,000 active | purified P. pyralis luciferase, luminescence, biochemical | Potency, µM (titrated, usually from 115 µM), usual class: inhibitors | AID 1347043 | P08659; further: nearly all actives have a fitted effect of over 65% in size
Target sequence (P08659 whole entry, looked up): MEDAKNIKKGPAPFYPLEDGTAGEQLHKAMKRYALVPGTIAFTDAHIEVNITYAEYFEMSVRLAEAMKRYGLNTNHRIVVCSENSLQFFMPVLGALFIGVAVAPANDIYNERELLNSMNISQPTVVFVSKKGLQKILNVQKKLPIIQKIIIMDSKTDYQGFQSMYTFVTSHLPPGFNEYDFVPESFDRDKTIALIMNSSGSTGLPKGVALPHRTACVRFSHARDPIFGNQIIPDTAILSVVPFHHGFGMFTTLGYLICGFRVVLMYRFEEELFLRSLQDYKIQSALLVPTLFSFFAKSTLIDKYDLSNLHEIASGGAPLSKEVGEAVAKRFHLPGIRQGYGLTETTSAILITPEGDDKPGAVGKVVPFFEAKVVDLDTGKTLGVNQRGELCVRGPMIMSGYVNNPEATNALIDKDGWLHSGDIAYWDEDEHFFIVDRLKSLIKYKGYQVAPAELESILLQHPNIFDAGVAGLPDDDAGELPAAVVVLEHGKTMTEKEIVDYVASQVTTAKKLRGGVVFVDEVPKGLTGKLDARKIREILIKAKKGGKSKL
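FLuc 10nM, D-luciferin 10uM, ATP 10uM, Mg acetate 10mM, Tris acetate pH 7.5, Tween/BSA; cpd qHTS; enzyme added last; CCD luminescence.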
Starred values were filed as active, the others as inactive; i = inactive; u = inconclusive; x = no result given; [ ] = another dose, or the depositor's remark. Sampled rows, rich in hits. Any-hit rate of the full collection: about 11%. Unless noted, the call rests on the fitted dose curve; in most records, active means well fitted curve in the direction sought with a large enough effect; inconclusive means small, poorly fitted or top-dose-only effect, or another doubt; inactive means no such curve, though single readings can be large; an effect the other way counts as inactive or inconclusive. On the % scale 0 is the no-effect control and ±100 the full control effect; potency means the concentration at half of the fitted maximal effect.

SMILES	NIH3T3 tox	HEK cytotox	NPR1 antag	Luciferase inh
Cn1ncc2c(C(=O)NCC3CCCCC3)cc(-c3cccc(C(F)(F)F)c3)nc21	-14%	-2%	x	x
CN(C)c1ccc(C(=O)N[C@H]2CO[C@H]3[C@@H]2OC[C@@H]3Nc2nccc(-c3cccs3)n2)cc1	u	45µM*	-26%	u
COc1ccccc1-c1ccc(CN2CCC(N[S+](=O)([O-])c3c(C)noc3C)C2)cc1 (centres undefined)	u	45µM*	x	x
Cc1csc(CN(C)C(=O)CC(c2ccccc2)c2ccc3c(c2)OCO3)n1 (centres undefined)	-23%	45µM*	-31%	32µM*
COc1ccc(C(=O)N2CC(N3C(=O)c4c(c(C)nn4-c4ccccc4)C3C(C)C)C2)cc1 (centres undefined)	-18%	1%	x	x
C=CCN1CCc2ccccc2N(CC(O)COc2ccc(OC)cc2)CCC1=O (centres undefined)	u	-21%[57.5 µM]	x	x
CN1C[C@@H]2C[C@@H](C(N)=O)N(C(=O)OCC(C)(C)C)c3cccc(c32)C1=O	u	-24%[57.5 µM]	x	x
COc1ccc(CN2CC(CN[S+](=O)([O-])c3ccccc3)C3(C2)CN(c2ccccc2)C3)cc1O (centres undefined)	22µM*	u	-11%	i
Cc1cccc(NC(=O)N2CCCCC2c2nc(-c3cccnc3)n[nH]2)c1 (centres undefined)	-20%	-30%	x	x
COCCNC(=O)c1cc(-c2ccc(Cl)cc2Cl)c2nncn2n1	-2%	i	x	x
COc1ccc(-c2nc(C)nc3c2CN([S+](=O)([O-])c2ccccc2)CC3)cc1	35µM*	i	x	x
CC(C)CCN1CCCC2(CNc3ccccc3[S+](=O)([O-])N2)C1 (centres undefined)	-19%[138 µM]	-31%[172 µM]	-6%[70.6 µM]	i
COc1ccc(OC)c(CNC(=O)C23CCC=C2N(C2CCCC2)C(=O)CC3)c1 (centres undefined)	-7%	-9%	x	x
CCC1c2nccn2CCCN1C(=O)Cc1ccc(OC)cc1 (centres undefined)	-11%	-12%	-3%	i
O=C(NC1CCN(c2ccnc3ccnn23)CC1)c1ccc(Cl)cc1	u	45µM*	x	x
CN(Cc1cccc(C(F)(F)F)c1)CC1CC1	-19%[138 µM]	-28%[172 µM]	x	x
Cc1cc(C)cc(-c2ccc(CN3CCCC(NC(=O)C4CCCC4)C3)cc2)c1 (centres undefined)	-19%	-16%	x	x
OCCC1CN(Cc2nc3ccccc3s2)CCN1Cc1ccc(F)c(F)c1 (centres undefined)	-23%	79µM*	-30%	i
COc1cccc(-c2cc(C(=O)N3CCC(Cc4ccccc4)CC3)c3cnn(C)c3n2)c1	u	45µM*	x	x
O=C(NC1CCN(C(=O)c2ccc(-c3cncnc3)cc2)CC1)c1ccccc1Cl	-26%	-19%	x	x
COc1ccc(C(=O)N2CCCC2c2nc(CCOCC3CC3)no2)cc1 (centres undefined)	i	i	0%	i
O=C(NCCCc1ccccc1)c1ccc2nc(-c3cccnc3)oc2c1	-11%	5%	x	x
CC(C)NC(=O)c1cc(-c2cccc(C(F)(F)F)c2)c2cccn2n1	u	35µM*	x	x
CC(C)CCN1CCCC2(C1)C(=NC1CCCC1)NC(=O)N2c1cc(F)cc(F)c1 (centres undefined)	32µM*	u	x	x
Cc1nn(Cc2ccccc2)c(C)c1[C@@H]1C=C[C@@H](NC(=O)c2cccs2)C1	u	u	-6%[70.6 µM]	i
SMILES	NIH3T3 tox	HEK cytotox	NPR1 antag	Luciferase inh
CC(C)n1cnnc1-c1nn(C)c2c1CN(C(=O)CCc1ccccc1)CC2	-27%	4%	x	x
CC(=O)N1CCC2(CC1)CC(c1cccc(C(F)(F)F)c1)=NO2	-10%[138 µM]	-6%[172 µM]	x	x
CCOC(=O)NC1CCN(c2ccc3nnc(C4CC4)n3n2)CC1	-16%	i	x	x
Cc1nn2c(c1-c1ccccc1Oc1ccccc1)N(CC1CCOCC1)CCC2	u	u	-16%[70.6 µM]	i
O=C(Nc1ccc2c(c1)OCCO2)C1CCN(C(=O)N2CC3CC(C2)[C@H]2CCCC(=O)N2C3)CC1 (some centres undefined)	4%	5%	3%	20µM*
COc1ncccc1-c1cc2[nH]ccc2c(C(=O)NCc2c(C)cc(C)[nH]c2=O)n1	50µM*	u	0%[70.6 µM]	i
CS(=O)(=O)N1CCC(CC(=O)NC2CCCCC2)C1 (centres undefined)	-21%	-17%	-12%	i
CCCCN(CCC(=O)NCCc1ccccc1)C(=O)c1cc(C)oc1C	35µM*	14µM*	u	i
Cc1nc(-c2ccccc2)n(CC(=O)Nc2cc(C(F)(F)F)ccc2Cl)c(=O)c1CCO	u	u	-11%	i
Cc1ccc(C(=O)N2CCN(c3cc(-c4ccccc4)[nH]n3)CC2)cc1	u	u	u	i
CCOC(=O)N1CCC(c2nnc(CN3CCCCCC3)n2C)CC1	-20%	-18%	-5%	i
CSc1ccc(-c2cccc(C(=O)NCC(=O)NCc3ccc4c(c3)OCO4)c2)cc1	-34%	u	x	x
Cn1ncc2c(C(=O)Nc3cccc(Cl)c3)cc(C(C)(C)C)nc21	u	63µM*	x	x
Cc1ccsc1CN1CC(N2CC(C(=O)NCc3ccccc3)CC2=O)C1 (centres undefined)	-12%	0%	x	x
CCCc1cc(C(=O)N2CCCC(Cc3ccccc3F)(C(=O)OCC)C2)n(C)n1 (centres undefined)	u	18µM*	-23%	i
OCC1CN(C2CCC2)CC12CCN(Cc1cc(F)ccc1F)CC2 (centres undefined)	u	40µM*	-5%	i
CCOc1cc(C(=O)NC2CCN(c3cc(-c4ccccc4)[nH]n3)CC2)cc(OCC)c1OCC	u	45µM*	-1%	i
O=c1c2nc(-c3ccc(O)c(F)c3)ccc2ncn1-c1ccccc1	u	-15%[172 µM]	8%[70.6 µM]	u
Fc1ccccc1CN1CCNc2cnc(OCc3cccnc3)cc2C1	-20%[138 µM]	u	2%[70.6 µM]	i
CCC(=O)N1CCN(c2nc3c(s2)CC(C(=O)Nc2ccc4c(c2)OCO4)CC3)CC1 (centres undefined)	u	14µM*	2%	i
O=C(Nc1ccccc1)Nc1ccc([C@H]2OCC(=O)N(Cc3ccc(F)cc3)[C@@H]2CO)cc1	u	40µM*	-16%	i
COCCNC(=O)CCCN1C(=O)COc2ccc(C(=O)COc3ccc(F)c(Cl)c3)cc21	u	u	-3%	i
COc1ccccc1Nc1ccnc(N2CCC[C@H]2C(=O)N2CCC(Cc3ccccc3)CC2)n1	u	40µM*	x	x
O=C(c1cc2ccccc2[nH]1)N1CCN(c2cc(-c3ccccc3)[nH]n2)CC1	35µM*	u	-10%	u
CCOc1ccc2c(n1)CCN(C(=O)c1ccc(C(C)C)cc1)C2	u	u	-3%	32µM*
Cc1cc(=O)n(CC(=O)Nc2c(C)cccc2C)c(N(C)Cc2ccccc2)n1	u	-27%	0%	i
O=C(NCc1cccc(Cl)c1)C1CCN(C(=O)c2ncn3c2COC(c2ccccc2)C3)CC1 (centres undefined)	-19%	1%	-14%	20µM*
